Data as given in PubChem BioAssay (Tox21).
Records with an inconclusive call do not appear. Where a call stands in place of a potency, no number is given. A number with no mark means an inactive call. Calls of active or inactive are those of the source. The call rests on the fitted dose curve; in most records, active means well fitted cell-killing curve with a large enough effect in the repeat runs; inconclusive means weak or mixed curves, or effect the other way; inactive means flat fitted curve, though single readings scatter.

Test: qHTS assay to identify small molecule antagonists of the constitutive androstane receptor (CAR) signaling pathway - cell viability counter screen (AID 1224837); further: nearly all actives have a fitted effect of over 45% in size
Details: HepG2-CYP2B6-hCAR viability, CellTiter-Fluor, 23 h, co-treated with 50 nM CITCO; series mostly up to 92.4 µM; activity change, negative = cytotoxicity: at the top concentration
Text: National Center for Advancing Translational Sciences [NCATS]
NIH Chemical Genomics Center [NCGC]
U.S. Environmental Protection Agency [EPA]
National Institutes of Environmental Health Sciences [NIEHS]
National Toxicology Program [NTP]
U.S. Food and Drug Administration [FDA]
The constitutive androstane receptor (CAR) is a nuclear receptor which regulates multiple drug metabolizing enzymes (DMEs) and transporters. Activating CAR will generally increase the transcription and subsequent translation of CYP2B6 and CYP3A4. These two DMEs represent about 50% of the drug metabolizing potential in the body. When CAR is deactivated, the metabolizing potential in the body will decrease, subsequently increasing the toxicity in the body or lowering the therapeutic potential of a pro-drug. Recently, there have also been studies performed indicating CARs role in energy metabolism and cancer therapy. Therefore, inhibiting CARs activity could have a potential effect on diabetes and cancer. Identifying environmental toxins and compounds which modulate CAR, through the use of the Tox21 10K compound collection, will be an important step in determining the toxicity and potential therapeutic effects these factors will have on the human body. To differentiate true CAR antagonists from cytotoxic substances, the assay is multiplexed with a cell viability assay.
Tox21 Assay Protocol Summary:
A double-stable (hCAR and CYP2B6-2.2kb) transfected cell line, derived from human hepatoma (HepG2) cells, was utilized for the duration of the quantitative high-throughput screens. The HepG2-CYP2B6-hCAR cells were dispensed at 2500 cells/4 uL/well in 1536-well white solid bottom plates using a Multidrop Combi. After the assay plates were incubated at 37 C/5% CO2 for 4 hrs, 23 nL of compounds at 15 concentrations (from 5-48 columns) or positive control (from 1 to 4 columns) were transferred to the assay plates using a Pintool station. One uL of CITCO (final concentration = 50 nM) was added, using a Flying Reagent Dispenser, inside each well. After a 23 hr incubation period at 37 C/5% CO2, 1 uL of CellTiter-Fluor reagent was added into each well of the assay plates using a Flying Reagent Dispenser. The fluorescence intensity in the plates was then measured using a ViewLux plate reader.

Compound	Potency	activity change, negative = cytotoxicity
CCCCCCCCCCCCCC(=O)O	inactive	
O=C(c1ccccc1)c1ccc(O)c(O)c1O	inactive	
COc1ccc2cc3[n+](cc2c1OC)CCc1cc2c(cc1-3)OCO2		-9.64% [at 42.5 µM]
C=CC(C)(C)C	inactive	
Cc1nnc(NS(=O)(=O)c2ccc(N)cc2)s1	inactive	
CCCCCCCCCCCC(=O)N(C)CC(=O)O	inactive	
CC(=O)Nc1ccc(CC(=O)O)cc1	inactive	
CCOC(=O)c1ccc(O)cc1	inactive	
CC(C=O)Cc1ccc(C(C)(C)C)cc1 (stereo not given)	inactive	
COC(=O)/C=C\C(=O)OC	inactive	
NC(N)=S	inactive	
OCCOCCOCCOCCOCCO	inactive	
Cc1ccccc1Cl	inactive	
COC(=O)CCCCC(=O)OC	inactive	
CC(C)=CCC/C(C)=C/C=O	inactive	
CCCCCCC(=O)O	inactive	
Cc1ccc(C(C)C)cc1	inactive	
CC1(C)C(=O)N(Cl)C(=O)N1Cl	inactive	
C[n+]1ccn(CCO)c1	inactive	
OC[C@H]1O[C@@H](Oc2ccc(O)cc2)[C@H](O)[C@@H](O)[C@@H]1O	inactive	

Compound	Potency	activity change, negative = cytotoxicity
CCCCCCCCO	inactive	
CC(C)c1ccc(C(C)C)cc1	inactive	
OCC(O)CS (stereo not given)	inactive	
Cc1cc(C)cc(O)c1	inactive	
OCC(CO)(CO)CO	inactive	
NC(=O)c1ncn([C@@H]2O[C@H](CO)[C@@H](O)[C@H]2O)n1	inactive	
COc1ccc(N)c(OC)c1	inactive	
Cc1ccncc1	inactive	
O=c1n(CCCN2CCN(c3cccc(Cl)c3)CC2)nc2ccccn12	inactive	
CC(COCC(C)OC(=O)c1ccccc1)OC(=O)c1ccccc1 (stereo not given)	inactive	
CCn1cc(C(=O)O)c(=O)c2cc3c(cc21)OCO3	inactive	
Nc1cccc(C(F)(F)F)c1	inactive	
Cc1ccc(Cl)cc1	inactive	
N#CCC(=O)O	inactive	
NC1CCCCC1N (stereo not given)	inactive	
Cc1ncc(CO)c(CO)c1O	inactive	
O=C(NCC1CCCCN1)c1cc(OCC(F)(F)F)ccc1OCC(F)(F)F (stereo not given)	inactive	
CC/C=C(\C(=O)N[C@@H]1C(=O)N2C(C(=O)OCOC(=O)C(C)(C)C)=C(COC(N)=O)CS[C@H]12)c1csc(N)n1	inactive	
CC(=O)C(C)C	inactive	
O=C1C(N(CO)C(=O)NCO)N(CO)C(=O)N1CO (stereo not given)	inactive	
